Hit rate of the full screen: of about 31,000 sequences, about 1,400 (4.5%) were called active.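 How the source made its calls: active means median seed-adjusted z-score above 1 or below -1; inactive means the rest.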 The sample as a whole holds a higher share of actives than the screen did.
test: Novel Modifiers of Survival Motor Neuron (SMN) Protein: Gene Identification via Genome-wide siRNA Screen; details: HEK293T SMN2-luciferase reporter, siRNA knockdown, 72 h; actives lie on both sides;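 further: luminescence tracks full-length SMN protein made from the SMN2 reporter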
Outline: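 HEK293T cells stably expressing an SMN2 splicing/cDNA-luciferase reporter were reverse-transfected with a druggable-genome siRNA library and read by luminescence at 72 hours; hits defined by MAD score above 1.0 or below -1.0.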

| Sequence | median seed-adjusted z-score |
| --- | --- |
| GCUCAGCCCUUACUGUACATT against ZNF569 | 0.425 (inactive) |
| AAGGAGCAGUGGAUACUGATT against MST1 | -1.47 (active) |
| CCUCCUCUGCUUAUCGUAUTT against GLT8D1 | 1.22 (active) |
| GAACGAGUGAGAGAAUAUATT against TTC9C | -0.571 (inactive) |
| GCGAGCCGCUUAUGUGGAATT against TCF21 | -0.15 (inactive) |
| GCCUUUAUGUGGACAUUAATT against SLCO2B1 | 0.289 (inactive) |
| CAUUGUCAAUAUAACGAUUTT against GPR98 | -0.509 (inactive) |
| GGAUGGUAGUGUCUGACUUTT against MGLL | 0.288 (inactive) |
| CAAUUGGAAUCGUCUUUUUTT against UBAC2 | 0.611 (inactive) |
| GCUACUAUGCUGAAGAUCATT against CDH18 | 0.21 (inactive) |
| GGUUUCAAGAUAACCCAAATT against POU2F3 | -1.53 (active) |
| GAUGUACCUUGAUACAGUATT against IDH3A | 0.137 (inactive) |
| CCUGCCCAAUGUGACCUUUTT against MRC2 | -1.34 (active) |
| ACACAGCUGUUGUACCUCATT against MAP4 | 1.67 (active) |
| ACCUAGAAGUGAACUGUGATT against GP1BA | 0.0803 (inactive) |
| GCAUACCUCAGUUCCAAGATT against CDY2A | 0.75 (inactive) |
| CCCUCUUUGGUCUAACUCATT against HOXA3 | 0.315 (inactive) |
| CGACUAUGCUUUAGAUUAUTT against MAS1 | -0.0551 (inactive) |
| GCAUCACCAUUGCUUGGAATT against STAT5B | 0 (inactive) |
| UCCUAUCAGAAGUUGCAUATT against RKHD4 | 0.0683 (inactive) |
| GGGACCAAAAUCAAUGAAATT against PCBP3 | -0.0373 (inactive) |
| CUCUGAACCAAAUCGUUUATT against DPP8 | -0.0209 (inactive) |
| AGACCGCACUGACAGAGGATT against BAIAP2 | -0.0497 (inactive) |

| Sequence | median seed-adjusted z-score |
| --- | --- |
| UGAUGAAUGUUAUCGAGAATT against RFC2 | 0.00126 (inactive) |
| GGUUAUCGACGACAGCAGATT against AGAP3 | 0.554 (inactive) |
| CCGUGGACCAGUACUUUUATT against MAN2B1 | -0.246 (inactive) |
| UGAAAAACAUUAACAAGCATT against RNASE7 | 1.07 (active) |
| CAAUGAUCAUGGACCGUUUTT against CPEB3 | 0.086 (inactive) |
| GAGUGAUUCUAGCCUCUAATT against SEC61A1 | 0.312 (inactive) |
| GGUUCAUGACAGACAAGAATT against SHMT1 | 0.179 (inactive) |
| GGAGAUGCACAACAUCUUATT against PIP4K2B | 0.17 (inactive) |
| CCGAUCAAGUGAACAUAGATT against AKAP4 | 0.116 (inactive) |
| GCAUCUGUGAGGAUAUUGATT against FBN3 | 0.264 (inactive) |
| GACUGGAGAUAUCAAGGAATT against SQLE | -1.14 (active) |
| CUAUGACUGGAUUAGCGUATT against BEST2 | 0.415 (inactive) |
| CCCUCCAAAUAGCAAAUGUTT against PCOLCE2 | -1.15 (active) |
| GCAUUUACACUGUAUAUUATT against POU4F2 | 1.46 (active) |
| GCAAAAAGAGCGAUCAGAATT against CNDP1 | 0.203 (inactive) |
| GGACAUCGAAAAGUUAGUATT against MX2 | -0.0346 (inactive) |
| GGAAGUCUCUUGUCUGCAATT against RNASEL | 0 (inactive) |
| GGGAUCUAGUGAAUAAACUTT against EIF2B4 | 0 (inactive) |
| AUAUCGCUGUGAUGCAAAATT against PLA2G12B | -0.162 (inactive) |
| GGUUGAAAAGGAGUGCAAATT against CACYBP | -0.33 (inactive) |
| CAGUCAACCUGAUUUGAGATT against SOX7 | -0.387 (inactive) |
| GGUCAAACAAUGUCGCUUUTT against COPB2 | -0.61 (inactive) |
| GAAAGCAACUGACACUCUUTT against ATP2C2 | -0.302 (inactive) |

| Sequence | median seed-adjusted z-score |
| --- | --- |
| GGGAUACAUUUAAGCGCAATT against SYTL2 | 0.211 (inactive) |
| CACCCACACCGGAUUGAAATT against BAG5 | -0.0153 (inactive) |
| CUAUGACGACUUAUCCAAATT against ATP5A1 | -0.974 (inactive) |
| AGCUCUACAUUGGCGAUGATT against DUPD1 | -0.406 (inactive) |
| CGCCCGCGAUUACUACCAUTT against HSPA12B | -0.141 (inactive) |
| CCCUUCGCGUUGUUGCUCATT against DHRS1 | 0 (inactive) |
| GAUUGAAACUGACAAGACATT against DLST | 1.16 (active) |
| AGGCAUUCCUCGGAAGUCATT against SMAD7 | -0.25 (inactive) |
| CACAACAUCUUGUAAGACUTT against GNG13 | -0.516 (inactive) |
| CCUUGCCUCUAUGAGAUCATT against CHCHD2 | 0.0884 (inactive) |
| GGCUGACAGUAGCUAAGCUTT against RAPGEF4 | -0.197 (inactive) |
| CAACCCUACCAAUGCUACUTT against PTP4A2 | -1.45 (active) |
| UCGUGGUUGUUAAUUUGAATT against CSNK1E | -0.796 (inactive) |
| AGGCCCUAGUGCUCAGAUATT against MMS19 | 0.0142 (inactive) |
| GAAUGGACUGGUACCUAUUTT against ALDOB | -1.34 (active) |
| CAACAACUAUGACCCAGGATT against CHRNE | 0.349 (inactive) |
| AGGAGUUCUUGGUCAUGAUTT against TNNC2 | -0.773 (inactive) |
| UCAUCGAACUGAAUACCAATT against STARD3 | -0.314 (inactive) |
| GGUGUUGUUUCAUCGUUUUTT against CCNL1 | -1.26 (active) |
| CGUGGACCACUAUCCCAUUTT against RNF123 | 0 (inactive) |
| CACUGAAGCUGUACAACAATT against TSHR | 0.851 (inactive) |
| ACAAGGACUAUUACAGAUATT against PLA2G2D | 0.361 (inactive) |
| GAACUUCACAAGUUCCUCATT against RAB31 | 0.41 (inactive) |

Reference: PubChem BioAssay AID1347426 (Functional Genomics Laboratory (NCATS/FGL), 2020)
